Test results taken from PubChem BioAssay (NCATS).
Inconclusive results are not listed. Active and inactive are the calls of the source. Calls follow the shape of the dose curve; as a rule, active = well fitted cell-killing curve with a large enough effect; inconclusive = small, poorly fitted or top-dose-only effect, or effect the other way; inactive = flat fitted curve, though single readings scatter.

Tests used:
Experiment in all cases: Primary qHTS to identify gynecologic anti-cancer compounds using libraries of approved drugs and bioactive compounds (AID 1345084); also: nearly all actives have a fitted effect of over 55% in size
C33A = conditions: Gynecologic cancer cell panel viability, ATPlite luminescence, 48 h; series mostly up to 57.5 µM
How it was run: (§1)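 Cells, 1,000 per well, were allowed to settle for 16 h at 37 C before compound addition. Five concentrations were tested for 48 h, and viability was read by ATPlite luminescence after 15 min at room temperature.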

CAOV3 = conditions: Gynecologic cancer cell panel viability, ATPlite luminescence, 48 h; series mostly up to 57.5 µM
How it was run: as §1

CASKI = conditions: Gynecologic cancer cell panel viability, ATPlite luminescence, 48 h; series mostly up to 57.5 µM
How it was run: as §1

Es-2 = conditions: Gynecologic cancer cell panel viability, ATPlite luminescence, 48 h; series mostly up to 57.5 µM
How it was run: as §1

HeLa = conditions: Gynecologic cancer cell panel viability, ATPlite luminescence, 48 h; series mostly up to 57.5 µM
How it was run: as §1

Hek293T = conditions: Gynecologic cancer cell panel viability, ATPlite luminescence, 48 h, control line for the selectivity index; series mostly up to 57.5 µM
How it was run: as §1

JEG-3 = conditions: Gynecologic cancer cell panel viability, ATPlite luminescence, 48 h; series mostly up to 57.5 µM
How it was run: as §1

OV90 = conditions: Gynecologic cancer cell panel viability, ATPlite luminescence, 48 h; series mostly up to 57.5 µM
How it was run: as §1

PA-1 = conditions: Gynecologic cancer cell panel viability, ATPlite luminescence, 48 h; series mostly up to 57.5 µM
How it was run: as §1

SKOV3 = conditions: Gynecologic cancer cell panel viability, ATPlite luminescence, 48 h; series mostly up to 57.5 µM
How it was run: as §1

Tov-21-G = conditions: Gynecologic cancer cell panel viability, ATPlite luminescence, 48 h; series mostly up to 57.5 µM
How it was run: as §1

Tov112D = conditions: Gynecologic cancer cell panel viability, ATPlite luminescence, 48 h; series mostly up to 57.5 µM
How it was run: as §1
% is scaled to controls: 0 for no effect and ±100 for the full control effect.

CC1=C(C)C(=O)OC(C(C)C2C(O)CC3C4C5OC5C5(O)CC(OC6OC(CO)C(OC7OC(C)C(O)C(O)C7O)C(O)C6O)CC(O)C5(C)C4CCC32C)C1 (centres undefined)
inactive: Potency (C33A) | Potency (CAOV3) | outcome (CASKI) | Potency (Es-2) | Potency (HeLa) | Potency (Hek293T) | Potency (JEG-3) | Potency (OV90) | Potency (PA-1) | Potency (SKOV3) | Potency (Tov-21-G) | Potency (Tov112D)

OC[C@H]1O[C@@H](O[C@H]2[C@H](O)[C@@H](CO)O[C@@H](OCc3ccccc3)[C@@H]2O[C@@H]2OC[C@](O)(CO)[C@H]2O)[C@H](O)[C@@H](O)[C@@H]1O
inactive: Potency (C33A) | Potency (CAOV3) | outcome (CASKI) | Potency (Es-2) | Potency (HeLa) | Potency (Hek293T) | Potency (JEG-3) | Potency (OV90) | Potency (PA-1) | Potency (SKOV3) | Potency (Tov-21-G) | Potency (Tov112D)

Cn1c2ccc(NC(=O)c3ccccc3)cc2c(=O)n2nc(C(=O)O)cc12
inactive: Potency (C33A) | Potency (CAOV3) | outcome (CASKI) | Potency (Es-2) | Potency (HeLa) | Potency (Hek293T) | Potency (JEG-3) | Potency (OV90) | Potency (PA-1) | Potency (SKOV3) | Potency (Tov-21-G) | Potency (Tov112D)

CC(=O)NC(C(=O)OC1CCC(C)(C)C2CC=C3C(=O)OCC3C12C)C(C)C (centres undefined)
inactive: Potency (C33A) | Potency (CAOV3) | outcome (CASKI) | Potency (Es-2) | Potency (HeLa) | Potency (Hek293T) | Potency (JEG-3) | Potency (OV90) | Potency (PA-1) | Potency (SKOV3) | Potency (Tov-21-G) | Potency (Tov112D)

COc1cc(O)cc2c1C(=O)OC(C)CCCCCCC2 (centres undefined)
inactive: Potency (C33A) | Potency (CAOV3) | outcome (CASKI) | Potency (Es-2) | Potency (HeLa) | Potency (Hek293T) | Potency (JEG-3) | Potency (OV90) | Potency (PA-1) | Potency (SKOV3) | Potency (Tov-21-G) | Potency (Tov112D)

N[C@@H](CC(=O)Nc1ccc(Oc2cc(F)c(F)cc2Br)cc1)C(=O)O
inactive: Potency (C33A) | Potency (CAOV3) | outcome (CASKI) | Potency (Es-2) | Potency (HeLa) | Potency (Hek293T) | Potency (JEG-3) | Potency (OV90) | Potency (PA-1) | Potency (SKOV3) | Potency (Tov-21-G) | Potency (Tov112D)

COc1c2c(c(C)c3c1C(=O)OC3)OC1(C)CC(O)C34OC(O)(CCC3(C)C1C2)OC4(C)C (centres undefined)
inactive: Potency (C33A) | Potency (CAOV3) | outcome (CASKI) | Potency (Es-2) | Potency (HeLa) | Potency (Hek293T) | Potency (JEG-3) | Potency (OV90) | Potency (PA-1) | Potency (SKOV3) | Potency (Tov-21-G) | Potency (Tov112D)

C=C1CC[C@H]2[C@@](C)(CCC(O)[C@@]2(C)CO)[C@@H]1/C=C/C(=C\C(=O)O)C(=O)O (some centres undefined)
inactive: Potency (C33A) | Potency (CAOV3) | outcome (CASKI) | Potency (Es-2) | Potency (HeLa) | Potency (Hek293T) | Potency (JEG-3) | Potency (OV90) | Potency (PA-1) | Potency (SKOV3) | Potency (Tov-21-G) | Potency (Tov112D)

C[C@@H]1O[C@@H](O[C@H]2[C@H](OC(=O)[C@]34CCC(C)(C)C[C@H]3C3=CCC5[C@@]6(C)CC[C@H](O[C@@H]7O[C@H](CO[C@@H]8OC[C@H](O)[C@H](O)[C@H]8O)[C@@H](O)[C@H](O)[C@H]7O)C(C)(C)C6CC[C@@]5(C)[C@]3(C)C[C@H]4O)OC[C@@H](O)[C@@H]2O)[C@H](O)[C@H](O[C@@H]2OC[C@](O)(CO)[C@H]2O)[C@H]1O[C@@H]1OC[C@H](O)[C@H](O[C@@H]2OC[C@@H](O)[C@H](O)[C@H]2O)[C@H]1O (some centres undefined)
inactive: activity change, negative = cytotoxicity (C33A) -0.179% [at 6.55 µM] | activity change, negative = cytotoxicity (CAOV3) 23.4% [at 6.55 µM] | activity change, negative = cytotoxicity (CASKI) 9.95% [at 6.55 µM] | activity change, negative = cytotoxicity (Es-2) 8.45% [at 6.55 µM] | activity change, negative = cytotoxicity (HeLa) 22.1% [at 6.55 µM] | activity change, negative = cytotoxicity (Hek293T) 8.51% [at 6.55 µM] | activity change, negative = cytotoxicity (JEG-3) -2.51% [at 6.55 µM] | activity change, negative = cytotoxicity (OV90) -11.9% [at 6.55 µM] | activity change, negative = cytotoxicity (PA-1) -3.2% [at 6.55 µM] | activity change, negative = cytotoxicity (SKOV3) 6.12% [at 6.55 µM] | activity change, negative = cytotoxicity (Tov-21-G) 4.71% [at 6.55 µM] | activity change, negative = cytotoxicity (Tov112D) 0.0459% [at 6.55 µM]

C=CCC/C=C/C#CCCCCCCCC[C@H]1C(=O)O[C@H](C)[C@@H]1O
inactive: Potency (C33A) | Potency (CAOV3) | outcome (CASKI) | Potency (Es-2) | Potency (HeLa) | Potency (Hek293T) | Potency (JEG-3) | Potency (OV90) | Potency (PA-1) | Potency (SKOV3) | Potency (Tov-21-G) | Potency (Tov112D)

C[C@@H]1O[C@@H](O[C@H]2[C@@H]3C=CO[C@@H](O[C@@H]4O[C@H](CO)[C@@H](O)[C@H](O)[C@H]4O)[C@@H]3[C@@]3(CO)O[C@@H]23)[C@H](O)[C@H](O)[C@H]1OC(=O)/C=C/c1ccc(O)cc1
inactive: Potency (C33A) | Potency (CAOV3) | outcome (CASKI) | Potency (Es-2) | Potency (HeLa) | Potency (Hek293T) | Potency (JEG-3) | Potency (OV90) | Potency (PA-1) | Potency (SKOV3) | Potency (Tov-21-G) | Potency (Tov112D)

C[C@@H]1O[C@@H](O[C@H]2[C@H](O)[C@@H](O[C@@H]3O[C@H](CO)[C@H](O)[C@H](O)[C@H]3O)[C@H](O[C@H]3CC[C@@]4(C)C(CC[C@]5(C)C4CC=C4[C@@H]6CC(C)(C)CC[C@]6(C(=O)O[C@@H]6O[C@H](CO)[C@@H](O)[C@H](O)[C@H]6O)CC[C@]45C)C3(C)C)O[C@@H]2C(=O)O)[C@H](O)[C@H](O)[C@H]1O (some centres undefined)
inactive: activity change, negative = cytotoxicity (C33A) 1.15% [at 11.6 µM] | activity change, negative = cytotoxicity (CAOV3) -1.94% [at 11.6 µM] | activity change, negative = cytotoxicity (CASKI) -5.82% [at 11.6 µM] | activity change, negative = cytotoxicity (Es-2) 2.19% [at 11.6 µM] | activity change, negative = cytotoxicity (HeLa) 1.11% [at 11.6 µM] | activity change, negative = cytotoxicity (Hek293T) -2.99% [at 11.6 µM] | activity change, negative = cytotoxicity (JEG-3) -3.24% [at 11.6 µM] | activity change, negative = cytotoxicity (OV90) 5.7% [at 11.6 µM] | activity change, negative = cytotoxicity (PA-1) 7.27% [at 11.6 µM] | activity change, negative = cytotoxicity (SKOV3) -3.61% [at 11.6 µM] | activity change, negative = cytotoxicity (Tov-21-G) 8.52% [at 11.6 µM] | activity change, negative = cytotoxicity (Tov112D) 3% [at 11.6 µM]
